Laboratory results reported in PubChem BioAssay (NCATS).
Several values for one entry are separate records, joined by “and”; a condition that tells them apart may be missing. Equal values may be shown once. Records with an inconclusive call do not appear. Entries that show only a call come without a potency. Activity calls are given as the source filed them. The call rests on the fitted dose curve; in most records, active means well fitted curve in the direction sought with a large enough effect; inconclusive means small, poorly fitted or top-dose-only effect, or another doubt; inactive means no such curve, though single readings can be large; an effect the other way counts as inactive or inconclusive.

Columns and labels:
[1] = qHTS of pediatric cancer cell lines to identify multiple opportunities for drug repurposing: Primary screen for BT-12 cells (AID 1347101); further: nearly all actives have a fitted effect of over 25% in size; further: potency means the concentration at half of the fitted maximal effect
Procedure, shortened: (§1)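 Cells (500-1,000/well) rested 5 h, then received compounds for 48 h; metabolically active cells were measured by CellTiter-Glo luminescence. Final concentrations spanned up to 46 µM (MIPE, 11-point) or 0.59 nM-46 µM (NPC, 8-point) in primary screens, 11-point in follow-ups.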

[2] = qHTS of pediatric cancer cell lines to identify multiple opportunities for drug repurposing: Primary screen for Rh18 cells (AID 1347102); further: nearly all actives have a fitted effect of over 65% in size; further: potency means the concentration at half of the fitted maximal effect
Procedure, shortened: as §1

[3] = qHTS of pediatric cancer cell lines to identify multiple opportunities for drug repurposing: Primary screen for OHS-50 cells (AID 1347103); further: nearly all actives have a fitted effect of over 40% in size; further: potency means the concentration at half of the fitted maximal effect
Procedure, shortened: as §1

[4] = qHTS of pediatric cancer cell lines to identify multiple opportunities for drug repurposing: Primary screen for RD cells (AID 1347104); further: nearly all actives have a fitted effect of over 55% in size; further: potency means the concentration at half of the fitted maximal effect
Procedure, shortened: (§2)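 ATP-based luminescence (CellTiter-Glo) quantifies viability after a 48-hour exposure. Compounds are dosed across 8 or 11 final concentrations; DMSO and 2.3 µM bortezomib serve as controls.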

[5] = qHTS of pediatric cancer cell lines to identify multiple opportunities for drug repurposing: Primary screen for MG 63 (6-TG R) cells (AID 1347105); further: nearly all actives have a fitted effect of over 50% in size; further: potency means the concentration at half of the fitted maximal effect
Procedure, shortened: as §2

[6] = qHTS of pediatric cancer cell lines to identify multiple opportunities for drug repurposing: Primary screen for control Hh wild type fibroblast cells (AID 1347106);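 further: series mostly up to about 46 µM; a drop in luminescence marks cytotoxicity and a rise apparent proliferation; nearly all actives have a fitted effect of over 55% in size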
Procedure, shortened: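 Viability after 48 h compound treatment at 37C, 500-1,000 cells/well, read as ATP luminescence with CellTiter-Glo. Primary screens used 11-point (MIPE, 0.78 nM-46 µM) or 8-point (NPC, 0.59 nM-46 µM) final concentrations; follow-up screens used 11-point dilutions.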

[7] = qHTS of pediatric cancer cell lines to identify multiple opportunities for drug repurposing: Primary screen for Rh30 cells (AID 1347107); further: series mostly up to about 46 µM; nearly all actives have a fitted effect of over 75% in size
Procedure, shortened: as §1

[8] = qHTS of pediatric cancer cell lines to identify multiple opportunities for drug repurposing: Primary screen for Rh41 cells (AID 1347108);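 further: series mostly up to about 46 µM; luminescence drop marks cytotoxic hits; nearly all actives have a fitted effect of over 70% in size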
Procedure, shortened: as §2

[9] = qHTS of pediatric cancer cell lines to identify multiple opportunities for drug repurposing: Confirmatory screen for NB1643 cells (AID 1347109); further: nearly all actives have a fitted effect of over 45% in size
Procedure, shortened: as §1

[10] = qHTS of pediatric cancer cell lines to identify multiple opportunities for drug repurposing: Confirmatory screen for A673 cells (AID 1347110);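 further: potency means the concentration at half of the fitted maximal effect; cells exposed to compound for 48 h before the viability read; nearly all actives have a fitted effect of over 65% in size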
Procedure, shortened: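 Viability was read as ATP luminescence (CellTiter-Glo) after 48 h of compound exposure at 37 C in A673 cells seeded at 500-1,000/well. Titrations reached 46 uM final, with 11 points in the confirmatory screen. Concentration-response curves were fitted directly.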

SMILES	Potency [1]	Potency [2]	Potency [3]	Potency [4]	Potency [5]	Potency [6]	outcome [7]	Potency [8]	Potency [9]	Potency [10]
CC(=O)OCC(CCn1cnc2cnc(N)nc21)COC(C)=O	inactive	inactive	inactive	inactive	inactive	inactive	inactive	inactive		
Cc1ccc(-c2cc(C(F)(F)F)nn2-c2ccc(S(N)(=O)=O)cc2)cc1	inactive	inactive			inactive	inactive	inactive			
COc1ccccc1OCCNCC(O)COc1cccc2[nH]c3ccccc3c12 (stereo not given)		inactive		inactive	inactive	inactive	inactive			
O=c1[nH]cc(F)c(=O)[nH]1		inactive	inactive	inactive	inactive	inactive	inactive	inactive		
OCCN1CCN(CCCN2c3ccccc3Sc3ccc(C(F)(F)F)cc32)CC1	27.3 µM (active)		24.3 µM (active) and 27.6 µM (active)	18.7 µM (active)		inactive	inactive			
CC12CC3CC(C)(C1)CC(N)(C3)C2	inactive	inactive			inactive	inactive	inactive			
CN(C)CCC=C1c2ccccc2C=Cc2ccccc21		inactive	27.6 µM (active)		inactive	inactive	inactive			
CN(C)CCCN1c2ccccc2CCc2ccc(Cl)cc21	19.3 µM (active) and 15.5 µM (active)		13.7 µM (active) and 17.4 µM (active)	1.48 µM (active)			inactive	inactive		
Clc1ccccc1C(c1ccccc1)(c1ccccc1)n1ccnc1		inactive		18.7 µM (active)	inactive	inactive	inactive			
COc1cc2nc(N3CCN(C(=O)c4ccco4)CC3)nc(N)c2cc1OC	9.53 µM (active)			29.6 µM (active)	inactive	inactive	inactive			
NC(=O)NO		inactive				inactive	inactive		inactive	0.414 µM (active)
O=C1Cc2cc(CCN3CCN(c4nsc5ccccc45)CC3)c(Cl)cc2N1	inactive	inactive			inactive	inactive	inactive			
Clc1ccc(C(c2ccccc2Cl)C(Cl)Cl)cc1 (stereo not given)	inactive	inactive				inactive	inactive		inactive	
CC(C)NCC(O)c1ccc(O)c(O)c1 (stereo not given)	inactive		inactive			inactive	inactive		inactive	
O=c1c(O)c(-c2ccc(O)c(O)c2)oc2cc(O)cc(O)c12				inactive	inactive	inactive	inactive	inactive		
CC(CCc1ccc(O)cc1)NCCc1ccc(O)c(O)c1 (stereo not given)		20.9 µM (active)	inactive		inactive	inactive	inactive	inactive	inactive	

SMILES	Potency [1]	Potency [2]	Potency [3]	Potency [4]	Potency [5]	Potency [6]	outcome [7]	Potency [8]	Potency [9]	Potency [10]
CC#C[C@]1(O)CC[C@H]2[C@@H]3CCC4=CC(=O)CCC4=C3[C@@H](c3ccc(N(C)C)cc3)C[C@@]21C	0.685 µM (active)		7.69 µM (active)	26.6 µM (active) and 662 nM (active)		inactive	inactive			
CCCNCC(O)COc1ccccc1C(=O)CCc1ccccc1 (stereo not given)				33.2 µM (active)	inactive	inactive	inactive			
CNCCCC12CCC(c3ccccc31)c1ccccc12		18.8 µM (active) and 18.7 µM (active)	27.6 µM (active) and 24.3 µM (active)	29.6 µM (active)	16.8 µM (active)	inactive	inactive			
CS(=O)(=O)CCNCc1ccc(-c2ccc3ncnc(Nc4ccc(OCc5cccc(F)c5)c(Cl)c4)c3c2)o1		20.9 µM (active)		1.32 µM (active) and 26.6 µM (active)	5.9 µM (active)	inactive				20.8 µM (active)
CN(C)CCOC(c1ccccc1)c1ccccc1	inactive	inactive		inactive	inactive	inactive	inactive	inactive		
CN1CCC(=C2c3ccccc3C=Cc3ccccc32)CC1			13.8 µM (active) and 19.3 µM (active)		inactive	inactive	inactive			
CN1CCC(=C2c3ccccc3CC(=O)c3sccc32)CC1	inactive	inactive			23.5 µM (active)	inactive	inactive	inactive		
Cc1cc(C(C)(C)C)cc(C)c1CC1=NCCN1	inactive	inactive			inactive	inactive	inactive			
O=C(c1ccc(OCCN2CCCCC2)cc1)c1c(-c2ccc(O)cc2)sc2cc(O)ccc12			27.6 µM (active) and 24.3 µM (active)	23.7 µM (active) and 18.7 µM (active)	26.6 µM (active) and 18.7 µM (active)	inactive	inactive	inactive		20.8 µM (active)
CC1(CN2CCC(n3c(=O)[nH]c4ccccc43)CC2)OCc2ccccc2-n2cccc21 (stereo not given)	inactive	inactive			inactive	inactive	inactive			
Fc1ccc([C@@H]2CCNC[C@H]2COc2ccc3c(c2)OCO3)cc1	inactive				inactive	inactive	inactive			
CN1CCN2c3ccccc3Cc3ccccc3C2C1 (stereo not given)	inactive	inactive		inactive	inactive	inactive	inactive	inactive		
CN1CCN(CCCN2c3ccccc3Sc3ccc(Cl)cc32)CC1	6.11 µM (active)		9.68 µM (active)	9.35 µM (active) and 26.6 µM (active)		inactive	inactive	inactive		7.37 µM (active)
OCCN(CCO)c1nc(N2CCCCC2)c2nc(N(CCO)CCO)nc(N3CCCCC3)c2n1		inactive	21.7 µM (active)			inactive	inactive	inactive		
CN1CCN(C2=Nc3cc(Cl)ccc3Nc3ccccc32)CC1	inactive	inactive			inactive	inactive	inactive			
O=C(CCCN1CCC(O)(c2ccc(Cl)cc2)CC1)c1ccc(F)cc1		inactive	inactive		inactive	inactive	inactive	inactive		
